# From the supplement of paper PMC9023506
# Structures can show the parent of a compound that is named as a salt.
# Tested on: Danio rerio larvae (5 dpf)
# Assay: optomotor response to green moving lines, difference vs DMSO (percentage points (treated minus DMSO)); higher = more of the behaviour than the DMSO vehicle control
# Settings: 10 µM; exposure time: 3 h pre-incubation + 3 h imaging
# Procedure: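 5-dpf wild-type zebrafish larvae were imaged in 96-well plates. They were treated with 190 Tocris FDA-approved drugs at 10 µM (1 µl/ml DMSO) for 3 h before and 3 h during imaging at 28.5 °C, 48 larvae per drug. Automated image analysis gave % time moving and optomotor responses. Values are drug group mean minus DMSO vehicle mean (n=844), in percentage points, for 10 behaviours.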
row,SMILES,optomotor response to green moving lines
1,CCOC(=O)[C@H](CCc1ccccc1)N[C@@H](C)C(=O)N1[C@H](C(=O)O)C[C@@H]2CCC[C@@H]21 [Ramipril],-0.542
2,CC[C@H]1OC(=O)[C@H](C)[C@@H](O[C@H]2C[C@@](C)(OC)[C@@H](O)[C@H](C)O2)[C@H](C)[C@@H](O[C@@H]2O[C@H](C)C[C@H](N(C)C)[C@H]2O)[C@](C)(O)C[C@@H](C)CN(C)[C@H](C)[C@@H](O)[C@]1(C)O [Azithromycin],-4.27
3,O=C(c1ccc(OCCN2CCCCC2)cc1)c1c(-c2ccc(O)cc2)sc2cc(O)ccc12 [Raloxifene hydrochloride],-7.74
4,CNS(=O)(=O)Cc1ccc2[nH]cc(CCN(C)C)c2c1 [Sumatriptan succinate],3.74
5,Nc1ncn([C@@H]2O[C@H](CO)[C@@H](O)[C@H]2O)c(=O)n1 [5-Azacytidine],1.33
6,CC(C)OC(=O)C(C)(C)Oc1ccc(C(=O)c2ccc(Cl)cc2)cc1 [Fenofibrate],8.84
7,N#Cc1ccc(C(c2ccc(C#N)cc2)n2cncn2)cc1 [Letrozole],6.3
8,COc1cc2ncnc(Nc3ccc(F)c(Cl)c3)c2cc1OCCCN1CCOCC1 [Iressa],-10.8
9,C/C(O)=C(\C#N)C(=O)Nc1ccc(C(F)(F)F)cc1 [Teriflunomide],-10.8
10,CNC(=O)c1cc(Oc2ccc(NC(=O)Nc3ccc(Cl)c(C(F)(F)F)c3)cc2)ccn1 [Sorafenib],-2.72
11,CN[C@H]1CC[C@@H](c2ccc(Cl)c(Cl)c2)c2ccccc21 [Sertraline hydrochloride],-6.64
12,CCN(CC)CCNC(=O)c1c(C)[nH]c(/C=C2\C(=O)Nc3ccc(F)cc32)c1C [Sunitinib malate],-7.59
13,Cc1ccccc1C(=O)Nc1ccc(C(=O)N2CCCC(O)c3cc(Cl)ccc32)c(C)c1 (stereo not given) [Tolvaptan],10.3
14,COc1ccc(C[C@@H](C)NC[C@H](O)c2ccc(O)c(NC=O)c2)cc1 [Arformoterol tartrate],0.317
15,CCCCc1nc(Cl)c(CO)n1Cc1ccc(-c2ccccc2-c2nnn[nH]2)cc1 [Losartan potassium],-0.568
16,CN1CCN2c3ncccc3Cc3ccccc3C2C1 (stereo not given) [Mirtazapine],-1.59
17,CCN(Cc1ccncc1)C(=O)C(CO)c1ccccc1 (stereo not given) [Tropicamide],-4.16
18,CNC(=O)c1ccccc1Sc1ccc2c(/C=C/c3ccccn3)n[nH]c2c1 [Axitinib],2.99
19,CCCc1nn(C)c2c(=O)[nH]c(-c3cc(S(=O)(=O)N4CCN(C)CC4)ccc3OCC)nc12 [Sildenafil citrate],-1.55
20,O=c1n(CCCN2CCN(c3cccc(Cl)c3)CC2)nc2ccccn12 [Trazodone hydrochloride],1.17

row,SMILES,optomotor response to green moving lines
1,C[C@]12CC[C@@H]3c4ccc(O)cc4C[C@@H](CCCCCCCCC[S+]([O-])CCCC(F)(F)C(F)(F)F)[C@H]3[C@@H]1CC[C@@H]2O (stereo not given in full),-7.68
2,Cc1ccc(N(CC2=NCCN2)c2cccc(O)c2)cc1 [Phentolamine Mesylate],5.31
3,N#C[C@@H]1C[C@@H]2C[C@@H]2N1C(=O)[C@@H](N)C12CC3CC(CC(O)(C3)C1)C2 [Saxagliptin hydrochloride],-3.2
4,COc1cc2nccc(Oc3ccc(NC(=O)C4(C(=O)Nc5ccc(F)cc5)CC4)cc3)c2cc1OC,9.65
5,COc1ccc(Cl)cc1C(=O)NCCc1ccc(S(=O)(=O)NC(=O)NC2CCCCC2)cc1 [Glibenclamide],9.49
6,CC(C)C(=O)Nc1ccc([N+](=O)[O-])c(C(F)(F)F)c1 [Flutamide],-1.99
7,Cc1cccc(C)c1OCC(C)N (stereo not given) [Mexiletine hydrochloride],-1.17
8,CCCN(CCC)S(=O)(=O)c1ccc(C(=O)O)cc1 [Probenecid],10.3
9,CC(C)C(=O)OCC(=O)[C@@]12O[C@H](C3CCCCC3)O[C@@H]1C[C@H]1[C@@H]3CCC4=CC(=O)C=C[C@]4(C)[C@H]3[C@@H](O)C[C@@]12C [Ciclesonide],-7.98
10,CCOC(=O)[C@H](CCc1ccccc1)N[C@H]1CCc2ccccc2N(CC(=O)O)C1=O [Benazepril hydrochloride],11.6
11,COc1ccc([C@@H]2Sc3ccccc3N(CCN(C)C)C(=O)[C@@H]2OC(C)=O)cc1 [Diltiazem hydrochloride],-3.02
12,CCCCNc1cc(C(=O)O)cc(S(N)(=O)=O)c1Oc1ccccc1 [Bumetanide],5.17
13,Nc1nc2c(ncn2COCCO)c(=O)[nH]1 [Acyclovir],0.472
14,C#CCN[C@@H]1CCc2ccccc21 [Rasagiline mesylate],-10.1
15,Nc1nc(NC2CC2)c2ncn([C@H]3C=C[C@@H](CO)C3)c2n1 [Abacavir hemisulfate],6.07
16,C[C@]12CCC(=O)C=C1CC[C@@H]1[C@@H]2[C@@H](O)C[C@@]2(C)[C@H]1CC[C@]2(O)C(=O)CO [Hydrocortisone],10.5
17,CC(=O)O[C@]1(C(C)=O)CC[C@H]2[C@@H]3C=C(C)C4=CC(=O)CC[C@]4(C)[C@H]3CC[C@@]21C [Megestrol Acetate],-2.03
18,CCOC(=O)c1ncn2c1CN(C)C(=O)c1cc(F)ccc1-2 [Flumazenil],15
19,C[C@@H](O[C@H]1OCCN(Cc2n[nH]c(=O)[nH]2)[C@H]1c1ccc(F)cc1)c1cc(C(F)(F)F)cc(C(F)(F)F)c1 [Aprepitant],4.81
20,CCc1c2c(nc3ccc(OC(=O)N4CCC(N5CCCCC5)CC4)cc13)-c1cc3c(c(=O)n1C2)COC(=O)[C@]3(O)CC,-1.18
